A short description of the assay: chemical genetic growth profiling, strain panel (AID 1159580).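 Further: tested at 20 µM; growth read once vehicle control cultures reached saturation at 30 °C; 1 = growth at the plate median or of vehicle wells; lower values mean less growth of the strain.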 Conditions: S. cerevisiae deletion strains, growth OD.

In all, about 5,500 compounds went through this assay and about 2,000 (36%) were called active. Roughly 18% stayed inconclusive and do not appear here. The list shows a part of the results. A number with no mark means an inactive call. No stated cut-off is given here; in the data, active means normalized growth mostly below about 0.91 (no sharp cut-off); inconclusive means no clear call, values can overlap the other calls; inactive means mostly above about 0.92.

In the case of `CCCN1CCc2cccc3c2[C@H]1Cc1ccc(O)c(O)c1-3`, the normalized growth was 0.955 (locus YAL040C, strain CLN3, hits give low values); 0.516 (active) (locus YCL061C, strain MRC1 (second series), hits give low values); 0.79 (active) (locus YDR363W, strain ESC2, hits give low values); 0.975 (locus YER002W, strain NOP16, hits give low values); 0.186 (active) (locus YGR229C, strain SMI1, hits give low values); 0.481 (active) (locus YMR307W, strain GAS1, hits give low values). For the same molecule, the normalized growth runs as follows: (locus YNL153C, strain GIM3, hits give low values) 0.534 (active); (locus YNL175C, strain NOP13, hits give low values) 0.96; (locus YNL197C, strain WHI3, hits give low values) 0.985; (locus YNL224C, strain SQS1, hits give low values) 0.996; (locus YOR083W, strain WHI5 (second series), hits give low values) 0.631 (active); (locus YPL055C, strain LGE1, hits give low values) 0.23 (active).

The values above are taken from PubChem BioAssay AID1159580 (chemical genetic matrix, 2015).
